# Measurements from PubChem BioAssay (NCATS).
# Records with an inconclusive call do not appear. A call without a number means that no potency is given here. Values without a mark were called inactive. Activity calls are given as the source filed them. The call rests on the fitted dose curve; in most records, active means well fitted inhibition curve with a large enough effect; inconclusive means small, poorly fitted or top-dose-only effect; inactive means no such curve, though single readings can be large or run the other way. Where a SMILES comes first, the peptide text is derived from it. [ ]: non-standard residue; d: D form. ξ: configuration not given here. ξPhe(βξ-Me) = CC(c1ccccc1)C(N)C(=O)O; GABA = NCCCC(=O)O
# Columns and labels:
# [1] = system: Zika virus NS2B-NS3 protease (unlinked complex); assay: Primary screen GU Rhodamine qHTS for Zika virus inhibitors: Unlinked NS2B-NS3 protease assay (AID 1347159); further: nearly all actives have a fitted effect of over 60% in size
# Summary of the method: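 Percent inhibition came from the 15-min rise in Rhodamine110 fluorescence (1.5 microM substrate, ~15% conversion), normalized to no-inhibitor and no-enzyme wells and Hill-fitted. Unlinked protease, 25 nM, pH 8.0 Tris buffer; compounds up to 114 microM, 15-min preincubation.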
# [2] = system: Zika virus NS2B-NS3 protease (linked construct); assay: Primary screen NINDS Rhodamine qHTS for Zika virus inhibitors (AID 1347160); further: nearly all actives have a fitted effect of over 55% in size; further: potency means the concentration at half of the fitted maximal effect
# Summary of the method: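 Rhodamine110-peptide cleavage (1.5 µM substrate) by 25 nM linked NS2B-NS3 enzyme at pH 8.0 (Tris, Tween 20), after 15 min RT preincubation with compounds; 15-min fluorescence change normalized to controls and Hill-fitted.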
structure (smiles),measurement,setting,value
O=C(O)c1ccc(OC2OC(CO)C(O)C(O)C2O)cc1 (stereo unspecified),Potency,[1],inactive
same,Potency,[2],inactive
CCC(=O)O[C@H]1C(C)(C)[C@H]([C@@H](O)C(=O)OC)[C@]2(C)C(=O)[C@@]1(O)[C@H]1O[C@]13C1CC(=O)O[C@@H](c4ccoc4)[C@]1(C)CCC32 (stereo partly specified),Potency,[1],inactive
same,Potency,[2],inactive
CC1NC(=O)CCCNC(=O)C(Cc2c[nH]c3ccccc23)NC(=O)C(C)NC(=O)C(C(C)C)NC(=O)C(C(C)c2ccccc2)NC(=O)C(C(C)C)NC1=O (stereo not drawn) (cyclo([GABA]AV[ξPhe(βξ-Me)]VAW); configuration not given here),Potency,[1],inactive
same,Potency,[2],inactive
CCOc1cc(C(=O)N2CCC(N3CCN(C)CC3)CC2)ccc1Nc1ncc2c(n1)N(C1CCCC1)c1ccccc1C(=O)N2C,Potency,[1],inactive
same,Potency,[2],inactive
O=C(CN1C(=O)C2(CCCC2)NCC1c1cc(F)cc(F)c1)Nc1ccc2c(c1)CC1(C2)C(=O)Nc2ncccc21 (stereo unspecified),Potency,[1],inactive
same,Potency,[2],inactive
COc1c(Nc2ncc(Cl)c(N[C@H]3[C@@H](C(N)=O)[C@@H]4C=C[C@H]3C4)n2)ccc2c1CC[C@@H](N1CCOCC1)CC2,Potency,[1],inactive
same,Potency,[2],inactive
C/C=C(\C)C(=O)O[C@@H]1CC2[C@@H](CC=C3C[C@@H](O[C@H]4C[C@H](OC)[C@H](O[C@H]5C[C@H](OC)[C@H](O[C@@H]6O[C@H](C)[C@@H](O[C@H]7C[C@H](OC)[C@H](O[C@@H]8O[C@H](CO)[C@@H](O)[C@H](O)[C@H]8O)[C@@H](C)O7)[C@H](OC)[C@H]6O)[C@@H](C)O5)[C@@H](C)O4)CC[C@@]32C)[C@@]2(O)CC[C@H](C(C)=O)[C@@]12C (stereo partly specified),"activity change, negative = inhibition",[1],8.5% [at 19.1 µM]
same,"activity change, negative = inhibition",[2],18.6% [at 10.7 µM]
CC1=C(CCC(C)CC(=O)O)[C@@]2(C)CCCC(C)(C)C2CC1=O (stereo partly specified),Potency,[1],inactive
same,Potency,[2],inactive
C=C1CCCC2(C)CC3(OC)OC(=O)C(C)=C3CC12 (stereo unspecified),Potency,[1],inactive
same,Potency,[2],inactive
O=C(O[C@H]1[C@@H]2C[C@@H]3OC[C@](O)([C@@H]1Cl)[C@H]2C(O[C@@H]1O[C@H](CO)[C@@H](O)[C@H](O)[C@H]1O)O3)c1ccc(O)c(O)c1 (stereo partly specified),Potency,[1],inactive
same,Potency,[2],inactive
Cc1ccc(-c2c(C(=O)CF)n(CCCO)c3ncnc(N)c23)cc1,Potency,[1],inactive
same,Potency,[2],inactive
OC[C@H]1O[C@@H](OCCc2ccc(O)cc2)[C@H](O[C@@H]2OC[C@](O)(CO)[C@H]2O)[C@@H](O)[C@@H]1O,Potency,[1],inactive
same,Potency,[2],inactive
COc1ccc2cc(C(C)C(=O)Oc3ccc(C(N)=S)cc3)ccc2c1 (stereo unspecified),Potency,[1],inactive
same,Potency,[2],inactive
CC1(C)CC[C@]2(C(=O)O[C@@H]3O[C@H](CO[C@@H]4O[C@H](CO)[C@@H](O)[C@H](O)[C@H]4O[C@@H]4O[C@H](CO)[C@@H](O)[C@H](O)[C@H]4O)[C@@H](O)[C@H](O[C@@H]4O[C@H](CO)[C@@H](O)[C@H](O)[C@H]4O)[C@H]3O)CC[C@]3(C)C(=CCC4[C@@]5(C)CC[C@@H](O)[C@@](C)(C(=O)O[C@@H]6O[C@H](CO)[C@@H](O)[C@H](O)[C@H]6O)C5CC[C@]43C)[C@@H]2C1 (stereo partly specified),"activity change, negative = inhibition",[1],14.6% [at 19.1 µM]
same,outcome,[2],inactive [at 10.7 µM]
C[C@H](NC(c1cccc(C[P+](=O)O)c1)[C@H](C)O)c1ccc(Cl)c(Cl)c1 (stereo partly specified),Potency,[1],inactive
same,Potency,[2],inactive
CCN1CCN(Cc2ccc(NC(=O)c3ccc(C)c(/C=C/c4cnc5[nH]ccc5c4OC)c3)cc2C(F)(F)F)CC1,Potency,[1],inactive
same,Potency,[2],inactive
Cc1nc(NC(=O)N2CCCC2C(N)=O)sc1-c1csc(C(C)(C)C)n1 (stereo unspecified),Potency,[1],inactive
same,Potency,[2],inactive
CCOc1ccc2nc(SCCN3CCOCC3)[nH]c2c1,Potency,[1],inactive
same,Potency,[2],inactive
COC(=O)C1=CO[C@@H](O[C@@H]2O[C@H](CO)[C@@H](O)[C@H](O)[C@H]2O)[C@@H]2[C@@](C)(O)[C@@H](OC(=O)/C=C/c3ccc(O)cc3)C[C@]12O,Potency,[1],inactive
same,Potency,[2],inactive
COC1C(CO)OC(n2cnc3c(=O)[nH]cnc32)C1O (stereo unspecified),Potency,[1],inactive
same,Potency,[2],inactive
O=C1OCc2cc3cccc(O[C@@H]4O[C@H](CO)[C@@H](O)[C@H](O)[C@H]4O)c3c(O)c21,Potency,[1],inactive
same,Potency,[2],11.2 µM (active)
O=C(O)/C=C/c1cc2c(cc1O[C@@H]1O[C@H](CO)[C@@H](O)[C@H](O)[C@H]1O)OCO2,Potency,[1],inactive
same,Potency,[2],inactive
C[C@@H]([C@@H](O)c1ccc(O)cc1)N1CCC(O)(c2ccccc2)CC1,Potency,[1],inactive
same,Potency,[2],inactive
